# A selection: hits, their analogues and other compounds. The true share with any hit is near 2.4%.
# RTF Ca sens inh: cardiac RTF calcium desensitization; IANBD-labeled cardiac RTF, Ca2+ fluorescence; inhibition, % at 7.15 µM; 0.12% of 340,000 active; AID 493244;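 active = inhibition above the mean inhibition of all tested compounds plus 3 SD, cut at about 17% in these data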;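 note: assay run at fixed EC70 calcium of 1.6 mM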
# RTF Ca sens act: cardiac RTF calcium sensitization; IANBD-labeled TnC RTF fluorescence at EC20 calcium; 0% EC20 calcium, 100% full calcium; activation, % at 7.2 µM; P19429+P45379; 0.24% of 340,000 active;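 active = activation above the mean over all tested compounds plus 3 SD, cut at about 30% in these data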;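 note: rise in fluorescence read as greater calcium sensitivity of cardiac thin filaments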
# CRFBP-R2 block: CRF-BP/CRF-R2 complex antagonism; AID 588475; 0.59% of 350,000 active; HEK293 CRF-R2/CRF-BP, CRF-induced calcium fluorescence; inhibition, % at 11.8 µM;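 active = inhibition of the ligand-induced calcium signal above about 50% at the single tested concentration, limit read from the data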
# ANO1 block: blocks the mouse calcium-activated chloride channel TMEM16A. Q8BHY3. HEK293 TMEM16A/YFP iodide influx fluorescence, ionomycin. normalized B-score (activity score, 25-100; higher = stronger inhibition) at 10 µM. 1.2% of 310,000 active. AID 588511;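 active = ratio plate-corrected score three or more library SD toward inhibition, starting fluorescence score within five deviations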;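 note: score derived from kinetic fluorescence span divided by baseline fluorescence per well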
# TMEM16A act: activators or potentiators of mouse TMEM16A chloride channel; Q8BHY3; HEK293 TMEM16A/YFP-H148Q/I152L, iodide quench fluorescence; hits give low values; B-score at 10 µM; 0.3% of 340,000 active; AID 623877;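 active = fluorescence-ratio B-score plate-corrected deviation score at least 3 library SD below zero, with starting fluorescence score within 5 deviations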;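 note: channel opened by trigger with iodide after compound preincubation; score built on the fluorescence ratio of max minus min over baseline; more negative score means more quench and so TMEM16A activation or potentiation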
# CRFR2-BP ag: CRF-BP/CRF-R2 complex agonism. HEK293 CRF-R2/CRF-BP, calcium dye fluorescence (FLIPR); percent of saturating CRF peptide response. activation, % at 13.2 µM. 0.46% of 350,000 active. AID 588473;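 active = activation of at least 50%, plus an integration ratio under a set limit after plate pattern correction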;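 note: plate controls were neutral control wells without compound for no effect and CRF at EC100 for full effect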
# TMEM16A reconf: re-confirmation of mouse TMEM16A chloride channel inhibitors; shares compounds with ANO1 block; HEK293 TMEM16A/YFP-H148Q, iodide quench fluorescence; ionomycin added to raise cell calcium; inhibition, % at 10 µM; 39% of 2,300 active;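 active = mean duplicate percent inhibition, scaled so buffer wells are 0 and the reference blocker 100, over three buffer SD above buffer mean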
# TMEM16A Ca cntr: calcium mobilization counter-screen hit for TMEM16A inhibitor series; shares compounds with ANO1 block; TMEM16A/YFP HEK293, Fluo4 calcium mobilization; calcium response (% of ionomycin), % at 10 µM; 2% of 2,300 active; AID 652231;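 active = duplicate-averaged calcium signal over 20% of the ionomycin maximum, relative to buffer baseline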;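 note: each well's signal is peak minus trough fluorescence divided by its pre-addition baseline; 0% = buffer wells and 100% = ionomycin wells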
# Parental YFP cnt: acts in parental YFP-HEK293 cells lacking TMEM16A, counter-screen; YFP ratio F(max-min)/F0 at 10 µM; 2,300 tested, under 10 active; iodide YFP quench, ionomycin; shares compounds with ANO1 block;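 active = yellow fluorescent protein signal ratio exceeding the buffer control mean by over 5 SD of those controls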;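 note: ratio is mean of duplicate wells from kinetic YFP trace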
# ClC-1 inh: rat ClC-1 inhibition, TMEM16A specificity screen; shares compounds with ANO1 block; CHO ClC-1-YFP, iodide influx fluorescence quench; iodide control reads 0, buffer control 100; ratio percent, % at 10 µM; 2,300 tested, under 10 active; AID 652236;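 active = duplicate-mean ratio percent above the mean of iodide-only control wells, which defines zero, plus 5 of their SD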;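 note: higher percent means stronger block of ClC-1 iodide influx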
# * marks the source's active call; other numbers are inactive results; i = inactive; . = no result shown.
SMILES,RTF Ca sens inh,RTF Ca sens act,CRFBP-R2 block,ANO1 block,TMEM16A act,CRFR2-BP ag,TMEM16A reconf,TMEM16A Ca cntr,Parental YFP cnt,ClC-1 inh
Cc1cccc(N2CC(C(=O)Nc3nnc(SCC(=O)NCC4CCCO4)s3)CC2=O)c1 (configuration not stated),4,3,-8,i,i,1,.,.,.,.
CCCS(=O)(=O)N1CCC(C(=O)NCCCOC)CC1,-21,1,8,100*,i,0,i,i,-0.92,-2
Cc1cc(C)n(C(=O)CCCCCCCCC(=O)n2nc(C)cc2C)n1,-9,3,2,i,i,0,.,.,.,.
O=C(CCNS(=O)(=O)c1ccc(Br)cc1)NCC(c1cccs1)N1CCOCC1 (configuration not stated),.,.,-7,.,.,-2,.,.,.,.
O=C(Nc1nc(-c2nc3ccccc3s2)cs1)c1ccc(S(=O)(=O)N2CCOCC2)cc1,1,5,-38,100*,i,0,33%*,i,-0.91,-22
CCOC(=O)N1CCN(Cc2nc(-c3cccc(C)c3)no2)CC1,-2,2,-5,100*,i,0,i,i,-1.1,-14
Cc1ccc(S(=O)(=O)N2CCN(C(=O)CN3CCN(c4ccc(O)cc4)CC3)CC2)cc1,-9,4,-3,.,i,1,.,.,.,.
CC(C)Cc1cc(CN2CCC(CO)(Cc3cccc(C(F)(F)F)c3)CC2)[nH]n1,-5,-2,-46,i,i,2,.,.,.,.
Cc1cccc(N(C)S(=O)(=O)c2ccc(-c3cnc(C4CC4)o3)cc2)c1,-19,-3,16,i,i,5,.,.,.,.
O=C(Nc1ccc(Br)cc1)c1ccc(F)c(S(=O)(=O)N2CCN(c3ccccn3)CC2)c1,2,-5,-31,25*,i,3,i,i,-1.1,-16
CC(C)C#Cc1ccc2c(c1)O[C@@H](CN(C)S(=O)(=O)c1cn(C)cn1)[C@@H](C)CN([C@H](C)CO)S2(=O)=O,.,.,11,.,.,4,.,.,.,.
CCOC(=O)N1CCC(NC(=O)C2CCCN(Cc3nc(-c4cccc(C)c4)oc3C)C2)CC1 (configuration not stated),-4,9,9,25*,i,-1,i,i,-1.2,-18
O=S(=O)(c1ccc2c(c1)OCCO2)N1CCC(O)(c2ccc(Cl)cc2)CC1,-22,-4,-2,100*,i,-3,i,i,-1.1,0
COc1ccc(S(=O)(=O)n2ccnc2C)c(C)c1C,-6,5,-8,i,i,3,.,.,.,.
CCOC(=O)C1CCN(C(=O)CN2C(=O)COc3ccc(C(C)(C)C)cc32)CC1,2,1,9,i,i,-1,.,.,.,.
CC1=NN(c2ccccc2)C(=O)/C1=C/N(C)C,0,4,-3,i,i,0,.,.,.,.
CCCCOc1cccc(-c2cc(C(=O)NNC(=S)NCC)c3ccccc3n2)c1,-2,2,-18,25*,i,1,24%*,i,-0.93,-7
O=C(Cc1c(Cl)cccc1Cl)NCCc1ccc(Cl)cc1,-2,6,34,i,i,-3,.,.,.,.
CN1CCN(NC(=O)c2cccc(Br)c2)CC1,-21,0,-31,i,i,4,.,.,.,.
CNC[C@@H](CC1CCCCC1)NC[C@H](CC(C)C)NCCc1cccc(C(F)(F)F)c1,-6,4,-47,25*,i,18,i,i,-1.1,-1
